Calls of active or inactive are those of the source.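 Rule for the calls: active = ATP signal drop in HepG2 cells with fitted half-maximal concentration at most twice the top tested dose; inconclusive = flat curve losing 30 to 70% signal, or poor fit; inactive = the rest.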

The test is described as follows: HepG2 cell cytotoxicity, dose response, cytotoxicity control, luminescence, dry powder, set 9 (AID 743358). As to conditions: HepG2 viability, ATP luminescence, 72 h; series mostly up to 26 µM.
In the case of `COc1ccc(NC(=O)N2CC[C@@H]3[C@@H](CO)N(C)c4ccc(-c5cccc(F)c5)cc4[C@@H]32)cc1`, the call was inactive.

`CN1c2ccc(-c3cccc(F)c3)cc2[C@@H]2[C@@H](CCN2C(=O)c2ccc3c(c2)OCO3)[C@@H]1CO`: the result was inactive.

As for `CC(=O)c1ccc(N2CCN(C(=O)c3ccc4c(c3)OCO4)[C@H](C)C2)cc1`, the result was inactive.

Regarding `COc1ccccc1NC(=O)N1CC[C@@H]2[C@@H](CO)N(C)c3ccc(-c4cccc(F)c4)cc3[C@@H]21`, the call was inactive.

For the compound `CCCCCCCC(=O)N1CC[C@@H]2[C@@H](CO)N(C)c3ccc(-c4cccc(F)c4)cc3[C@@H]21`, the outcome was inactive.

On to `CC(=O)c1ccc(N2CCN(C(=O)c3ccccc3F)CC2)cc1`, for which the compound was classed as inactive.

As to `COc1ccccc1NC(=O)N1CC[C@@H]2[C@@H](CO)N(C)c3ccc(-c4ccc(F)cc4)cc3[C@@H]21`, the call was inactive.

Regarding `CN1c2ccc(-c3cccc(F)c3)cc2[C@H]2[C@H](CCN2C(=O)c2ccc3c(c2)OCO3)[C@@H]1CO`, the outcome was inactive.

For the compound `CN1c2ccc(-c3ccc(F)cc3)cc2[C@H]2[C@H](CCN2C(=O)Cc2ccccn2)[C@H]1CO`, the compound was called inactive.

`CC(=O)c1ccc(N2CC3(CN(C(=O)c4ccc5c(c4)OCO5)C3)C2)cc1`: the result was inactive.

For `CC(=O)c1ccc(N2CCN(C(=O)c3ccccc3Cl)CC2)cc1`, the outcome was inactive.

In the case of `CC(=O)c1ccc(N2CCN(C(=O)c3ccc4c(c3)OCO4)CC2)cc1`, the outcome was inactive.

Regarding `CN(C)C(=O)c1ccc(N2CCN(C(=O)c3ccc4c(c3)OCO4)CC2)cc1`, the compound was classed as inactive.

Take `COC(=O)c1ccc(N2CCN(C(=O)c3ccc4c(c3)OCO4)CC2)cc1`: the call was inactive.

`CC(=O)c1ccc(NCCNC(=O)c2ccc3c(c2)OCO3)cc1`: the compound was classed as inactive.

For `CN1c2ccc(-c3ccc(F)cc3)cc2[C@H]2[C@H](CCN2C(=O)Nc2ccc(F)cc2)[C@H]1CO`, the compound was called inactive.

With `CNC(=O)c1ccc(N2CCN(C(=O)c3ccc4c(c3)OCO4)CC2)cc1`, the call was inactive.

For `CN1c2ccc(-c3cccc(F)c3)cc2[C@H]2[C@H](CCN2C(=O)Cc2cccnc2)[C@H]1CO`, the outcome was inactive.

Take `CN1c2ccc(-c3ccc(F)cc3)cc2[C@H]2[C@H](CCN2C(=O)Cc2cccnc2)[C@H]1CO`: the result was inactive.

Consider `CCCNC(=O)N1CC[C@@H]2[C@@H](CO)N(C)c3ccc(-c4ccc(F)cc4)cc3[C@@H]21`, for which the outcome was inactive.

For `COCC(=O)N1CC[C@@H]2[C@@H](CO)N(C)c3ccc(-c4cccc(F)c4)cc3[C@@H]21`, the compound was classed as inactive.

Take `COc1ccccc1C(=O)N1CCN(c2ccc(C(C)=O)cc2)CC1`: the call was inactive.

Regarding `CNS(=O)(=O)c1ccc(N2CCN(C(=O)c3ccc4c(c3)OCO4)CC2)cc1`, the result was inactive.

For the compound `CN1c2ccc(-c3cccc(F)c3)cc2[C@H]2[C@H](CCN2C(=O)Cc2ccccc2)[C@H]1CO`, the compound was classed as inactive.

On to `CN1c2ccc(-c3cccc(F)c3)cc2[C@@H]2[C@@H](CCN2C(=O)c2ccc3c(c2)OCO3)[C@H]1CO`, for which the result was inactive.

In the case of `CCC(=O)N1CC[C@@H]2[C@@H](CO)N(C)c3ccc(-c4ccc(F)cc4)cc3[C@@H]21`, the outcome was inactive.

Consider `COc1ccc(NC(=O)N2CC[C@@H]3[C@@H](CO)N(C)c4ccc(-c5ccc(F)cc5)cc4[C@@H]32)cc1`, for which the outcome was inactive.

`CN1c2ccc(-c3cccc(F)c3)cc2[C@H]2[C@H](CCN2C(=O)CCCCCCN)[C@H]1CO`: the outcome was inactive.

For `CN1c2ccc(-c3cccc(F)c3)cc2[C@H]2[C@H](CCN2C(=O)CCCCCCC(=O)O)[C@H]1CO`, the outcome was inactive.

Take `CC(C)NC(=O)N1CC[C@@H]2[C@@H](CO)N(C)c3ccc(-c4ccc(F)cc4)cc3[C@@H]21`: the compound was classed as inactive.

As for `CN1c2ccc(-c3ccc(F)cc3)cc2[C@H]2[C@H](CCN2C(=O)Nc2cc(F)ccc2F)[C@H]1CO`, the outcome was inactive.

These data come from PubChem BioAssay AID743358 (Broad Institute, 2014).
